Only some compounds are listed: those with a hit (about 6.8% of all), similar ones and a draw of the others.
Pf Dd2 inh: inhibitors of Plasmodium falciparum Dd2 growth; P. falciparum Dd2 growth, SYBR Green, 72 h; active compounds read low; activity change, % at 10 µM; 2.3% of 94,000 active; in the data active = activity change below about -80%; inconclusive = no clear call, values can overlap the other calls
C diff HTS: C. difficile growth inhibition. Clostridium difficile clinical isolate growth, OD600, 24 h; active compounds read low. AID 1259249. 0.25% of 86,000 active. growth activity, negative = inhibition, % at 16 µg/mL (by protocol);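 active = mean growth activity at or below -80% and every replicate also at or below -80%; inconclusive = mean at or below -80% but some replicate above -80%; inactive = mean growth activity above -80%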;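 also: 0% = DMSO wells and -100% = levofloxacin 16 µg/mL wells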
T cruzi growth-1: inhibitors of T. cruzi proliferation; T. cruzi beta-gal in NIH3T3, GalScreen luminescence, 90 h; inhibition, % at 8.34 µM; 5.9% of 77,000 active; AID 624255;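 active = mean inhibition above about 93%, with at least 55% of replicates each passing it, limit read from the data, passing the limit was not always enough; inconclusive = only one of those two conditions holds; inactive = neither condition holds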
T cruzi growth-2: Trypanosoma cruzi proliferation inhibition. AID 651739. shares compounds with T cruzi growth-1. 72% of 5,600 active. inhibition, % at 8.35 µM. T. cruzi beta-gal in NIH3T3, GalScreen luminescence, 90 h;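 active = mean replicate inhibition above about 95% and at least 55% of replicates individually reaching it, limit read from the data; inconclusive = only one of the two criteria is met; inactive = neither criterion is met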
T cruzi growth-3: blocks T. cruzi growth in NIH3T3 host cells; T. cruzi beta-gal in NIH3T3, GalScreen luminescence, 90 h; shares compounds with T cruzi growth-1; inhibition, % at 2.09 µM; 21% of 5,600 active;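 active = mean inhibition above about 95%, with at least 55% of replicates also reaching it, limit read from the data; inconclusive = meets just one of the two conditions; inactive = meets neither condition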;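 also: plate controls were neutral control median for no effect and positive control median for full effect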
NIH3T3 tox: cytotoxicity in mouse NIH/3T3 fibroblasts; shares compounds with T cruzi growth-1; NIH/3T3 viability, CellTiter-Glo ATP luminescence, 90 h; cytotoxicity (signal decrease), % at 8.35 µM; 14% of 5,600 active; AID 651742;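 active = mean signal decrease across replicates above about 35% based on untreated-well scatter, with enough replicates individually passing, limit read from the data; inconclusive = no rule stated though some were filed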;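 also: 0% = median of neutral control wells and 100% = median of positive control wells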
3T3 cytotox 2: cytotoxicity in mouse NIH/3T3 fibroblasts; shares compounds with T cruzi growth-1; NIH/3T3 viability, CellTiter-Glo ATP luminescence, 90 h; inhibition, % at 24.9 µM; 56% of 5,600 active;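 active = mean loss of cell viability signal at or above a set limit, and enough replicates individually reaching it; inconclusive = meets only the mean limit or only the replicate share; inactive = meets neither condition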;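 also: 0% = median of neutral control wells and 100% = median of positive control wells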
* marks the source's active call; other numbers are inactive results; ? = inconclusive; . = not tested or not shown.

SMILES | Pf Dd2 inh | C diff HTS | T cruzi growth-1 | T cruzi growth-2 | T cruzi growth-3 | NIH3T3 tox | 3T3 cytotox 2
COc1cccc(NC(=O)N(C)C[C@@H]2Oc3cc(C#Cc4ccccc4)ccc3S(=O)(=O)N([C@H](C)CO)C[C@H]2C)c1 | ? | 31 | ? | 99* | 92 | 52* | 39*
COc1ccc(S(=O)(=O)NC[C@H]2CC[C@H]3[C@H](CN3Cc3cc(F)ccc3F)O2)cc1 | 7 | -4 | . | . | . | . | .
O=C(Nc1ccc(F)cc1)N1CCCCN2[C@H](C1)[C@H](c1ccc(C#CC3CC3)cc1)[C@@H]2CO | -47 | 43 | 122* | 100* | 34 | 26 | 23
CN(C)C(=O)c1ccc(-c2ccc([C@@H]3[C@H](CO)N4C(=O)CN(C(=O)C5CCCCC5)C[C@@H]34)cc2)cc1 | -9 | -4 | . | . | . | . | .
O=C(NCC(F)(F)F)[C@@H]1[C@@H](CO)[C@@H]2Cn3c(cccc3=O)[C@H]1N2C(=O)C1CC1 | -13 | -3 | ? | 1 | 39 | -13 | 3
O=C(OC(C(=O)NCc1ccccc1)c1ccco1)c1ccccc1 (stereo not drawn) | . | -1 | . | . | . | . | .
O=C(c1ccccn1)N1CC[C@H]2[C@H](CO)Nc3ccc(-c4cccc(F)c4)cc3[C@H]21 | -11 | -8 | 27 | . | . | . | .
COC(=O)[C@H]1[C@H](CO)[C@H]2Cn3c(ccc(-c4cccc(F)c4)c3=O)[C@H]2N1Cc1ccncc1 | -3 | 0 | . | . | . | . | .
COc1ccccc1C#Cc1ccc([C@H]2[C@H]3CN(CCC(F)(F)F)CCCCN3[C@H]2CO)cc1 | -36 | 15 | 43 | . | . | . | .
COc1ccc(NC(=O)Nc2cccc3c2O[C@@H](CN(C)S(=O)(=O)c2ccc(Cl)cc2)[C@H](C)CN([C@H](C)CO)C3=O)cc1 | -22 | 8 | 26 | . | . | . | .
C[C@@H]1CN([C@@H](C)CO)C(=O)c2cc(NC(=O)Nc3ccc(C(F)(F)F)cc3)ccc2O[C@@H](C)CCCCO[C@H]1CN(C)Cc1ccc2c(c1)OCO2 | -70 | -92* | ? | 100* | 112* | 21 | 105*
O=C1CN(S(=O)(=O)Cc2ccccc2)C[C@H]2[C@H](c3ccc(C#Cc4cccc(F)c4)cc3)[C@H](CO)N12 | -16 | 0 | . | . | . | . | .
COCC(=O)Nc1ccc2c(c1)C(=O)N(C)C[C@@H](OC)[C@@H](C)CN(Cc1ccccc1OC)[C@@H](C)CO2 | -1 | 2 | -8 | . | . | . | .
O=C(c1ccccc1F)N1CC[C@@H]2[C@H](CO)Nc3ccc(C#Cc4ccc(F)cc4)cc3[C@@H]21 | -17 | -6 | 12 | . | . | . | .
Cc1ccc(S(=O)(=O)N2CC[C@@H]3[C@@H](CO)Nc4ccc(-c5ccccc5F)cc4[C@@H]32)cc1 | -54 | 3 | 116* | 100* | 103* | 15 | 17
CCS(=O)(=O)Nc1ccc2c(c1)C(=O)N(C)C[C@@H](OC)[C@@H](C)CN(Cc1ccccn1)[C@H](C)CO2 | -1 | . | 23 | . | . | . | .
COc1ccc(CN(C)C[C@H]2Oc3c(NS(=O)(=O)c4ccc(OC)cc4)cccc3C(=O)N([C@@H](C)CO)C[C@H]2C)cc1 | -2 | 4 | -23 | . | . | . | .
O=C(C[C@@H]1CC[C@H]2[C@@H](COC[C@H](O)CN2Cc2ccc(Oc3ccccc3)cc2)O1)N1CCOCC1 | -5 | . | -2 | . | . | . | .
CCCNC(=O)N1[C@H](C#N)[C@H](c2ccccc2-c2ccccc2)[C@@H]1CO | -5 | -10 | . | . | . | . | .
COCC(=O)N(C)C[C@@H]1Oc2cc(C#CC3CCCC3)ccc2S(=O)(=O)N([C@@H](C)CO)C[C@H]1C | -30 | . | 23 | . | . | . | .
COc1ccccc1CN1C[C@@H]2N[C@H](C1)C2c1ccc(-c2ccccc2OC)cc1 (stereo partly drawn) | -71 | 3 | . | . | . | . | .
C[C@@H]1CCCCO[C@@H](CN(C)C(=O)Nc2ccccc2)[C@H](C)CN([C@@H](C)CO)C(=O)c2cc(NC(=O)Cc3ccccc3)ccc2O1 | -26 | . | -28 | . | . | . | .
COc1cccc(-c2ccc([C@H]3[C@H](CO)N4CCCCN(C(=O)c5ccc6c(c5)OCO6)C[C@@H]34)cc2)c1 | 0 | 10 | 109* | 101* | 45 | 40* | 72*
Cc1ccc(S(=O)(=O)Nc2ccc3c(c2)C(=O)N([C@H](C)CO)C[C@@H](C)[C@H](CN(C)C(=O)Nc2c(C)noc2C)OCCCC[C@@H](C)O3)cc1 | -12 | 3 | 20 | . | . | . | .
COc1cccc(CN2CCCCN3[C@H](CO)[C@@H](c4ccc(C#Cc5cccnc5)cc4)[C@@H]3C2)c1 | -77 | 1 | 116* | 104* | 62 | 18 | 104*
SMILES | Pf Dd2 inh | C diff HTS | T cruzi growth-1 | T cruzi growth-2 | T cruzi growth-3 | NIH3T3 tox | 3T3 cytotox 2
O=C(Cc1cccnc1)N1CC(=O)N2[C@H](C1)[C@H](c1ccc(/C=C/c3ccccc3)cc1)[C@@H]2CO | 9 | -16 | . | . | . | . | .
COc1ccc(NC(=O)N[C@@H]2CC[C@H](CCNS(=O)(=O)c3ccccc3F)O[C@@H]2CO)cc1 | -9 | . | -9 | . | . | . | .
C[C@@H]1CN([C@@H](C)CO)S(=O)(=O)c2ccc(-c3ccccc3)cc2O[C@@H]1CN(C)S(=O)(=O)c1ccccc1F | -37 | 0 | 119* | 102* | 103* | 15 | 46*
COCC(=O)N1CCCCN2[C@H](CO)[C@@H](c3ccc(-c4ccc(OC)cc4)cc3)[C@H]2C1 | 27 | 0 | 97* | 32 | 18 | 5 | 10
C[C@H](O)C#Cc1ccc([C@@H]2[C@H](CO)N3CCCCN(S(=O)(=O)c4ccccc4)C[C@@H]23)cc1 | -21 | -12 | 114* | 19 | 13 | -1 | 19
COC(=O)[C@H]1[C@H](CO)[C@H]2Cn3c(ccc(-c4ccc(F)cc4)c3=O)[C@H]2N1C(=O)C1CC1 | 6 | -5 | 73 | . | . | . | .
C[C@@H]1CCCCO[C@H](CN(C)C(=O)C2CCCCC2)[C@H](C)CN([C@H](C)CO)C(=O)c2cc(NS(C)(=O)=O)ccc2O1 | . | -2 | 5 | . | . | . | .
C[C@@H]1CN([C@H](C)CO)C(=O)c2cc(NC(=O)CCC(F)(F)F)ccc2O[C@@H]1CN(C)CC1CCCCC1 | 19 | 1 | 19 | . | . | . | .
O=C(c1cnccn1)N1CC[C@H]2[C@H](CO)Nc3ccc(-c4ccccc4F)cc3[C@H]21 | -3 | -1 | 99* | 96* | 24 | 17 | 21
Cc1cccc(S(=O)(=O)N2C[C@@H](O)COC[C@@H]3O[C@@H](CC(=O)Nc4ccc(-c5ccccc5)cc4)CC[C@H]32)c1 | -61 | 8 | 72 | . | . | . | .
CC(=O)N1[C@H](C(=O)NCc2ccccc2F)[C@@H](CO)[C@@H]2Cn3c(cccc3=O)[C@@H]21 | . | 2 | -22 | . | . | . | .
O=C(Nc1ccc(Cl)cc1)N[C@H]1CC[C@@H](CCNC(=O)c2ccccc2F)O[C@H]1CO | -3 | 1 | 36 | . | . | . | .

Bioassay records as filed in PubChem BioAssay.
